Measurements reported in the supplement of paper PMC13380429.

Tested on: Vero E6 infected with SARS-CoV-2
Test: inhibition of SARS-CoV-2 cytopathic effect; higher = more antiviral protection, active = above 15
Conditions: 48 h

Measured: inhibition of SARS-CoV-2 cytopathic effect

CN1CCN(C(c2ccccc2)c2ccccc2)CC1 [cyclizine]
inactive: 1 nM -1.86% | 8.33 nM -1.86% | 100 nM -1.97% | 833.33 nM -0.45% | 10000 nM 0.42%

NCC(=O)N1C[C@H](NC(=O)c2ccccc2)C[C@H]1C(=O)O [danegaptide]
inactive: 1 nM -2% | 8.33 nM -0.68% | 100 nM 1.14% | 833.33 nM -0.88% | 10000 nM 3.55%

O=C(CCCCCCC(=O)Nc1ccccc1)NO [vorinostat]
inactive: 1 nM -0.07% | 8.33 nM 0.67% | 100 nM -0.77% | 833.33 nM -5.85% | 10000 nM -23.6%

CN1CCN(c2cccc(Nc3nc4c(-c5ccc(S(C)(=O)=O)cc5)cccn4n3)c2)CC1
inactive: 1 nM -0.26% | 8.33 nM 0.06% | 100 nM 0.85% | 833.33 nM -0.58% | 10000 nM -4.01%

CCc1cc(/C(C)=N/OCc2ccc(C3CCCCC3)c(C(F)(F)F)c2)ccc1CN1CC(C(=O)O)C1 [siponimod]
inactive: 1 nM -0.21% | 8.33 nM -1.67% | 100 nM -0.01% | 833.33 nM -0.18% | 10000 nM 1.37%

CC(=O)O[C@]1(C(C)=O)CC[C@H]2[C@@H]3C[C@H](C)C4=CC(=O)C=C[C@]4(C)[C@@]3(F)[C@@H](O)C[C@@]21C [fluorometholone-acetate]
inactive: 1 nM 0.25% | 8.33 nM 0.86% | 100 nM -0.18% | 833.33 nM 0.37% | 10000 nM -0.24%

O=c1ncn2nc(Sc3ccc(F)cc3F)ccc2c1-c1c(Cl)cccc1Cl
inactive: 1 nM 1.28% | 8.33 nM -0.16% | 100 nM -1.32% | 833.33 nM 1.03% | 10000 nM 1.38%
